Results from PubChem BioAssay AID1508600 (Functional Genomics Laboratory (NCATS/FGL), 2020).
The campaign covered roughly 53,000 sequences. About 3,700 (7%) were called active.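 How the source made its calls: active means gene knockdowns whose robust z-score for IL-1 alpha signal is at least 2 or at most -2, so actives lie on both sides; inactive means the rest.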 The sample as a whole holds a higher share of actives than the screen did.

test: Components of the Cytosolic LPS Sensing Pathway: Gene Identification via Genome-wide siRNA Screen; conditions: RAW264.7 macrophages, IL-1a HTRF, actives lie on both sides, screened at 100 nM (by protocol), cells primed 5 h with Pam3CSK4 first;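 further: robust z of the log signal after scaling to non-targeting control siRNA wells of the plate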
How it was run: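 Three distinct siRNAs per gene were tested singly at 100 nM in RAW264.7 macrophages. Following Pam3CSK4 priming and 24 hour LipidA transfection, IL-1a secretion was read by HTRF.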

Sequence	z-score
CGUACCUAAGCAUACCAGCTT against Gpr20	4.94 (active)
GGAUGCACUGAGGAACUCATT against Atg101	-0.573 (inactive)
GGAGAGCAGAUGUGAUUCUTT against Mrm2	-0.561 (inactive)
GGAUAAUGCUCCAUCAUAGTT against Nab1	-0.419 (inactive)
GGAACUGCUCAAGAUCAAGTT against Plagl2	1.92 (inactive)
GCGCAAUGAACGGUUCUACTT against Prepl	3.96 (active)
GGACUGUGAUCAGGUUUGUTT against Elk3	0.695 (inactive)
GGGAUACUACUUUCUAACATT against Rspo3	1.29 (inactive)
GGAGCAUGUCUUUAAGAAGTT against Stac	-1.15 (inactive)
GGUUCAUGGGUUUUAAGUGTT against Eif1	2.25 (active)
GGAUUAAAGCAGAAUAUGATT against Paics	-0.561 (inactive)
GACCUUCGACACCGACAAATT against Rtl8c	3.29 (active)
CCAAAGGUGACCACAGAUUTT against Zfp444	1.13 (inactive)
GCCCUGAUGCAAGCUUGUGTT against Gprin3	0.193 (inactive)
GGAACAGCAGUUUUUGUUUTT against Rnf44	0.097 (inactive)
CCUAUCUUGUCCGGUUUACTT against Cyb5rl	3.99 (active)
GAACGACAACCCGAUAAUGTT against Ttc9c	-0.141 (inactive)
GCCAGAGAUUCCUCAACGATT against Rpp21	-2.48 (active)
CGCAGAGAAGGACUAUCUUTT against Ush1c	-1.58 (inactive)
GGUGUUGGAAGAGAUGCUGTT against Ap3m2	0.405 (inactive)
GCGAAUUCGUGAGAAGAGCTT against Ripk4	-0.884 (inactive)
CGAAGAUUAAUUUUGCUCATT against Lrrtm2	0.316 (inactive)
CGCAUAUAUGUGUGUCGCCTT against Tmem125	0.256 (inactive)

Sequence	z-score
GGCCUGUGGUUAUGCUGUGTT against Cyp2b10	-0.716 (inactive)
GGACAUCGGCUACAACACCTT against Fzd10	-2.08 (active)
GGAUCUGGCGGUUACUAAGTT against Gm867	0.776 (inactive)
GGUAGUUAACACAAAAUUGTT against 4932438H23Rik	0.334 (inactive)
GGUUCCAUGAGAAAAGGUUTT against F2r	-1.45 (inactive)
GCACGUCCUCGAUCUCUGUTT against Extl3	-0.705 (inactive)
GCUGUACGUUUGCACAUUCTT against Rc3h1	-2.87 (active)
CCCACAUCAUUGAGAUUCUTT against Olfr1508	-1.25 (inactive)
GGCACAAGUCCAUGUUGUUTT against Emg1	-0.161 (inactive)
CGUUGUCAAAAGGACCCAUTT against Pvr	-0.766 (inactive)
GCCGCUUAAGAGGGAUUAUTT against Mrpl15	-0.394 (inactive)
GGUCUUCUCCAAGAUCUUCTT against Cyp26b1	1.03 (inactive)
GGAAGUUGAAUACAUUGUCTT against Arntl	0.127 (inactive)
GGGAGAGUGUUUGUUCAUUTT against Dusp1	-0.082 (inactive)
CCAAUUGCUCUCCAUGAAATT against Coro1c	0.331 (inactive)
GGUUUGGCAUCUAAAGAGCTT against Olfr1412	-2.42 (active)
GGAUCUUGAUAGACUGAUGTT against Rhox5	0.362 (inactive)
GGCUUUUCUAGUUCCUCAATT against Pdzd7	-2.01 (active)
GGGAUGUCUUCCUAUACAGTT against Cope	-2.78 (active)
CCUGAUUGACGACAGUAAGTT against Mcrs1	0.519 (inactive)
GGUGACUUUUUGGUACAGATT against Mthfr	0.558 (inactive)
GCUAGGAUGUCUGAAAGAGTT against Ccdc178	0.266 (inactive)
CCACGUGUCUUAGAAUUAATT against Gas1	1.67 (inactive)

Sequence	z-score
GGGCUUUCUCCAAUCGUAATT against Gm4876	0.603 (inactive)
GCCUAUUGUAAAUACAGGUTT against Bdnf	0.6 (inactive)
GCGAUUGUGCUUUUGAGCCTT against Tanc2	1.97 (inactive)
GGGCCAAUAGGAGUUCUUUTT against Tcf20	0.285 (inactive)
GGAGGGACACAGAGAUUACTT against Auh	5.05 (active)
CCUUAAAACAGAUCCACUUTT against Nell2	0.473 (inactive)
GCGUAUAGGUGAUGUACAGTT against Smad3	2.28 (active)
CCCAGACAUUACAUGGCCUTT against Cldn6	-0.935 (inactive)
GGACAUUUCUAUGUCUUUGTT against Cpt2	3.35 (active)
CGGGCUGCUACGAAAAAGUTT against Tspan9	0.152 (inactive)
GCCUUUAUAGUCUUAAGCATT against Ndc1	-0.209 (inactive)
GGCCAAAUGAAGUCAAAAGTT against Srsf12	-0.212 (inactive)
GGUUGUUCAUGAGCCGAACTT against Rpl18	-0.0641 (inactive)
GCCUUGUUGUGUUGGCUUATT against Olfr1111	0.549 (inactive)
GCCAGUAUUAGCCUAGAUCTT against Vstm5	-1.65 (inactive)
GGAUGUACAUUCUACCUAUTT against Bap1	-0.239 (inactive)
GCAUCAUACCACUGUGUUUTT against Obox1	-1 (inactive)
CGCAAGGACCGAUCUGAUGTT against Rnps1	-2.41 (active)
GCUGUUGGUCUGAUAGCUUTT against Hadhb	0.378 (inactive)
GGAAAGUUCUAAUGUUCAUTT against Sumo1	1.55 (inactive)
CCCUACUAUUGACGAAAACTT against Hpn	1.66 (inactive)
GGACAAGAAUAAGUACAACTT against Rpl5	-0.918 (inactive)
GGUGACAUAUUUGAAGUGGTT against Dmwd	-0.000303 (inactive)
